According to the supplement of paper PMC6897291:

Tested on: RIVA
Test: growth inhibition by drug alone (1 - RLU/untreated control) (fraction); higher = stronger inhibition
Conditions: 177Lu-lilotomab satetraxetan 0 ug/ml
Method: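 RIVA (RI-1) ABC-DLBCL cells were pretreated or not for 18 h with 0.5 ug/ml 177Lu-lilotomab satetraxetan (600 MBq/mg), washed and seeded (3000 cells/well) on 384-well plates pre-printed with the Selleck Cambridge Cancer Compound library. Viability was read by RealTime-Glo luminescence on days 3-6 after seeding. Effect = 1 - RLU/mean RLU of the 48 untreated no-drug control wells per plate; Bliss score = (M-E)/(1-Fa).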

Structure (SMILES) | growth inhibition by drug alone (10 nM, time (day): 3) | growth inhibition by drug alone (10 nM, time (day): 4) | growth inhibition by drug alone (10 nM, time (day): 5) | growth inhibition by drug alone (10 nM, time (day): 6) | growth inhibition by drug alone (100 nM, time (day): 3) | growth inhibition by drug alone (100 nM, time (day): 4) | growth inhibition by drug alone (100 nM, time (day): 5) | growth inhibition by drug alone (100 nM, time (day): 6)
CC[C@@H](C(=O)[C@@H](C)[C@@H](O)[C@H](C)[C@@H]1O[C@@H]([C@@H](CC)C(=O)O)CC[C@@H]1C)[C@H]1O[C@]2(C=C[C@@H](O)[C@]3(CC[C@@](C)([C@H]4CC[C@](O)(CC)[C@H](C)O4)O3)O2)[C@H](C)C[C@@H]1C [Salinomycin (Procoxacin)] | 0.136 | 0.0825 | -0.0184 | -0.226 | 0.144 | 0.126 | 0.0706 | -0.0392
C[C@]12CCC(=O)C(O)=C1CC[C@@H]1[C@@H]2CC[C@]2(C)C(=O)CC[C@@H]12 [Formestane] | -0.227 | -0.249 | -0.286 | -0.391 | -0.322 | -0.306 | -0.36 | -0.445
O=C(Oc1ccc([N+](=O)[O-])cc1)N1CCC(C(O)(c2ccc3c(c2)OCO3)c2ccc3c(c2)OCO3)CC1 | 0.0104 | -0.0507 | -0.0874 | -0.233 | -0.163 | -0.136 | -0.159 | -0.226
Cc1ccccc1-n1c(Cn2cnc3c(N)ncnc32)nc2cccc(C)c2c1=O | -0.0276 | -0.0854 | -0.0849 | -0.118 | 0.0893 | -0.00364 | -0.0617 | -0.104
Cn1cc(C2=C(c3cn(C4CCN(Cc5ccccn5)CC4)c4ccccc34)C(=O)NC2=O)c2ccccc21 | -0.161 | -0.222 | -0.236 | -0.302 | -0.273 | -0.319 | -0.329 | -0.414
